From PubChem BioAssay (NCATS)
Results filed as inconclusive are left out. The source made the active and inactive calls. Unless noted, calls follow the shape of the dose curve; as a rule, active = well fitted curve in the direction sought with a large enough effect; inconclusive = small, poorly fitted or top-dose-only effect, or another doubt; inactive = no such curve, though single readings can be large; an effect the other way counts as inactive or inconclusive.

What was measured:
[1] = Cell Viability - BJ (AID 421; calls by dose curve;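 also: potency is read from the fitted curve at half-maximal effect; cells exposed to compound for 40 hours at 37 °C before readout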); settings: BJ fibroblast viability, qHTS
Summary of the method: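 Cytotoxicity in human BJ foreskin fibroblasts is scored as loss of cellular ATP after a 40-hour exposure, measured by luciferase luminescence. Controls are DMSO and 100 uM tamoxifen.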

[2] = molecular target: Mitogen-activated protein kinase 10 (Mus musculus) (UniProt Q61831); experiment: JNK3 AlphaScreen Assay (AID 530; active = well fitted curve in either direction with a large enough effect, not every such curve was filed as active;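 also: kinase came from lysate of stimulated human HepG2 cells; signal reports phosphorylation of biotinylated GST-cJun 1-79 at Ser73 with 10 µM ATP; % is scaled to controls: 0 for no effect and ±100 for the full control effect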); settings: JNK3 lysate, c-Jun phosphorylation; series mostly up to 57.1 µM
Summary of the method: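 Compound titrations were preincubated 15 minutes at room temperature with substrate, antibody and pre-activated JNK3-containing HepG2 lysate. Reactions were started with 10 uM ATP and stopped with EDTA-containing bead buffer for AlphaScreen detection.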

[3] = Cell Viability - N2a (AID 540); settings: N2a mouse neuroblastoma cell viability; activity change, negative = cytotoxicity: at 92.2 µM (top of the series); also: nearly all actives have a fitted effect of over 45% in size; also: potency is read from the fitted curve at half-maximal effect;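 as to activity change, negative = cytotoxicity: plate controls were DMSO alone for no effect and tamoxifen control for full effect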
Summary of the method: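 Luminescent ATP signal (CellTiter-Glo, 20 min at room temperature) served as the viability read-out after N2a cells were treated with compounds for 40 hours at 37 °C. Concentration-response data were fitted to the Hill equation for AC50.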

[4] = Cell Viability - NIH 3T3 (AID 541); settings: NIH 3T3 cell viability, qHTS; activity change, negative = cytotoxicity: at 92.2 µM (top of the series);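 also: plate controls were DMSO alone for no effect and tamoxifen positive control for full effect; nearly all actives have a fitted effect of over 25% in size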
Summary of the method: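 Luminescent ATP signal (CellTiter-Glo) served as the viability read-out after NIH 3T3 cells were exposed to compounds over a concentration range for 40 hr at 37 °C. Hill-equation modelling of concentration-response data gave AC50.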

[5] = Cell Viability - HUV-EC-C (AID 542); settings: HUV-EC-C endothelial cell viability, qHTS; series mostly up to 92.2 µM; also: % is scaled to controls: 0 for no effect and ±100 for the full control effect; nearly all actives have a fitted effect of over 35% in size
Summary of the method: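 qHTS cytotoxicity: HUV-EC-C, 1000 cells/well, 5 hr settle, compound 40 hr 37 °C, CellTiter-Glo, luminescence. AC50 via Hill equation.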

[6] = Cell Viability - H-4-II-E (AID 543); settings: H-4-II-E rat hepatoma viability; series mostly up to 92.2 µM; also: nearly all actives have a fitted effect of over 35% in size; also: potency is read from the fitted curve at half-maximal effect
Summary of the method: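 Luminescent ATP signal (CellTiter-Glo) served as the viability read-out, with cytotoxicity seen as a concentration-dependent ATP drop. Cells were treated for 40 hours in complete medium. AC50 values derive from Hill-equation modelling.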

[7] = Cell Viability - SH-SY5Y (AID 544); settings: SH-SY5Y neuroblastoma cell viability; series mostly up to 92.2 µM;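 also: 0% = DMSO alone and -100% = 100 µM tamoxifen; nearly all actives have a fitted effect of over 55% in size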
Summary of the method: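 Luminescent ATP read-out (CellTiter-Glo) measures loss of viable SH-SY5Y neuroblastoma cells after 40 hr compound exposure at 37 °C. AC50 values derive from standard Hill modelling of qHTS concentration-response data.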

[8] = Cell Viability - Renal Proximal Tubule (AID 545); settings: renal proximal tubule cells viability, primary cells of rat origin; series mostly up to 91.7 µM;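 also: 0% = DMSO only and -100% = 100 µM tamoxifen; nearly all actives have a fitted effect of over 40% in size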
Summary of the method: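 Rat renal proximal tubule primary cells, 1000/well, exposed to compounds for 40 hr at 37 °C in complete medium; cellular ATP read by CellTiter-Glo luminescence. AC50 from concentration-response fitted with standard Hill equation.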

[9] = Cell Viability - Mesenchymal (AID 546); settings: mesenchymal cells viability, qHTS; series mostly up to 91.7 µM;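 also: cells exposed to compound for 40 hours before reading; 0% = DMSO only and -100% = 100 µM tamoxifen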
Summary of the method: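 AC50 values reflect the drop in intracellular ATP in a human kidney mesenchymal line derived from normal glomeruli. Treatment lasts 40 hr at 37 °C in complete medium, and the signal comes from CellTiter-Glo luminescence.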

[10] = Cell Viability - Hek293 (AID 427;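 active = compounds whose dose-response curve shows a full or clear partial loss of cell viability, called from curve shape rather than a numeric limit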;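 also: potency is read from the fitted curve at half-maximal effect; cells exposed to compound for 40 hours at 37 °C before reading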); settings: qHTS
Summary of the method: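 qHTS, human embryonic kidney (adenovirus-transformed) cells; 40 hr cpd, 37 °C; CellTiter-Glo ATP luminescence. Norm: DMSO = 0, 100 uM tamoxifen = 100% inhibition. Hill-fit AC50.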

[11] = Cell Viability - HepG2 (AID 433; calls by dose curve;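 also: potency is read from the fitted curve at half-maximal effect; potency for ATP loss meaning cytotoxicity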); settings: qHTS
Summary of the method: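 HepG2 cells, 1500 per well, treated 40 hr at 37 °C in complete medium; viability from intracellular ATP by CellTiter-Glo luminescence. Normalized to DMSO and 100 uM tamoxifen; AC50 from Hill fit of qHTS concentration-response.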

[12] = AP1 Signaling Pathway (AID 357; active = well fitted curve in either direction with a large enough effect, not every such curve was filed as active;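 also: ME-180 reporter cells stimulated with EGF at its EC50 level; % is scaled to controls: 0 for no effect and ±100 for the full control effect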); settings: ME-180 AP-1-bla reporter, EGF-induced, beta-lactamase ratio, 5 h
Summary of the method: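 Modulation of EGF-driven AP-1 transcription was assessed with a beta-lactamase reporter in ME-180 cells. Compound and EC50 EGF were co-incubated 5 hours at 37 °C before 2.5-hour CCF4 loading at room temperature and dual-emission reading.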

[13] = NFAT Signaling Pathway (AID 444; active = well fitted curve in either direction with a large enough effect, not every such curve was filed as active;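 also: carbachol stimulus at about its EC50 of 1 µM final; % is scaled to controls: 0 for no effect and ±100 for the full control effect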); settings: Jurkat NFAT-bla M1, carbachol, beta-lactamase ratio, 5 h; at 38 µM (top of the series)
Summary of the method: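 Read-out: CCF4 FRET ratio (460 nm/530 nm) after 1 h RT dye loading, used for %activity and AC50 from titration series. Cells: Jurkat NFAT-β-lactamase/M1 line, treated with compound plus 1 uM carbachol for 5 h, 37 °C.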

[14] = Stat Signaling Pathway (AID 446; active = well fitted curve in either direction with a large enough effect, not every such curve was filed as active;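 also: ME-180 cervical cancer cells given 40 pM IL-6 alongside compound; SIE-controlled beta-lactamase reporter measured as 460/530 nm FRET emission ratio; % is scaled to controls: 0 for no effect and ±100 for the full control effect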); settings: ME-180 SIE beta-lactamase reporter, IL-6 stimulated, 5 h; at 38 µM (top of the series)
Summary of the method: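 Screening format detects activators and inhibitors alike: ME-180 SIE-bla cells stimulated at 40 pM IL-6 for 5 hrs with compound, then dual-emission beta-lactamase read at 405 nm excitation.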

[15] = molecular target: 3',5'-cyclic-AMP phosphodiesterase 4B (Homo sapiens) (UniProt Q07343); experiment: qHTS Assay for Inhibitors of PDE-IV (AID 607; active = well fitted activation curve with a large enough effect in the main read-out, with a control signal flat, not every such curve was filed as active; also: % of control where 0% means no effect); settings: HEK293 ACTOne CNG channel cells, membrane potential fluorescence; series mostly up to 22.9 µM
Chain of 3',5'-cyclic-AMP phosphodiesterase 4B (Homo sapiens) (Q07343 whole entry, looked up): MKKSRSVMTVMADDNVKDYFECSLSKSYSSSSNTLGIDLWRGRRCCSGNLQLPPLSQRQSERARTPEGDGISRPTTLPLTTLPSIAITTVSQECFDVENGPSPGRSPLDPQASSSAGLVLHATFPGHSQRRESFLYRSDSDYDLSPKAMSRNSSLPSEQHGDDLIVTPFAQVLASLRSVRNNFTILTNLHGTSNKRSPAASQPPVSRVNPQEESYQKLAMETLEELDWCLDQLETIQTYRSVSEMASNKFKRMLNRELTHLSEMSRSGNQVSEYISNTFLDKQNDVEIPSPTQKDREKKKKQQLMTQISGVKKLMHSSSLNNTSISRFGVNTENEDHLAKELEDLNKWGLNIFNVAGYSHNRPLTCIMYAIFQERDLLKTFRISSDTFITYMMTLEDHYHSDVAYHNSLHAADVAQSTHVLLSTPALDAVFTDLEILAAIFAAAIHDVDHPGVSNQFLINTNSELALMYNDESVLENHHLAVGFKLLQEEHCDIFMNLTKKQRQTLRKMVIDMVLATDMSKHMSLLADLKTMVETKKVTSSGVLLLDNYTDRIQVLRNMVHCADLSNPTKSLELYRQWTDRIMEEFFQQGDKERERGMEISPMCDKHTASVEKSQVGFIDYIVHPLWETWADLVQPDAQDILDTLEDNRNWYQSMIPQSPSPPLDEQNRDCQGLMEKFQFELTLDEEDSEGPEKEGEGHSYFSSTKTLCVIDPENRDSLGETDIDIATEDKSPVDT
Summary of the method: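 The readout is membrane depolarisation from a cAMP-sensing CNG channel, detected with a potential dye at ex 535/em 590. Cells were HEK293-derived (endogenous PDE-IV) at 1000 cells/well, titrated up to 22.9 uM final.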

[16] = Cell Viability - Jurkat (AID 426;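 active = dose-dependent loss of cell ATP signal giving a full or clear fitted curve, ranked by lower potency value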; also: potency is read from the fitted curve at half-maximal effect); settings: qHTS
Summary of the method: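 qHTS, 1536-well; Jurkat E6-1, 5000 cells/well, complete medium; cpd 40 hr, 37 °C; CellTiter-Glo 20 min RT; luminescence. AC50 by Hill fit.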

[17] = molecular target: Glucocorticoid receptor (Homo sapiens) (UniProt P04150); experiment: GR-GFP Redistribution (AID 450;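 active = compounds whose dose series gives a full or clear partial fitted curve of increased nuclear translocation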; also: potency is read from the fitted curve at half-maximal effect); settings: U2OS GR-GFP nuclear translocation, laser cytometry, 2 h
Chain of Glucocorticoid receptor (Homo sapiens) (P04150 whole entry, looked up): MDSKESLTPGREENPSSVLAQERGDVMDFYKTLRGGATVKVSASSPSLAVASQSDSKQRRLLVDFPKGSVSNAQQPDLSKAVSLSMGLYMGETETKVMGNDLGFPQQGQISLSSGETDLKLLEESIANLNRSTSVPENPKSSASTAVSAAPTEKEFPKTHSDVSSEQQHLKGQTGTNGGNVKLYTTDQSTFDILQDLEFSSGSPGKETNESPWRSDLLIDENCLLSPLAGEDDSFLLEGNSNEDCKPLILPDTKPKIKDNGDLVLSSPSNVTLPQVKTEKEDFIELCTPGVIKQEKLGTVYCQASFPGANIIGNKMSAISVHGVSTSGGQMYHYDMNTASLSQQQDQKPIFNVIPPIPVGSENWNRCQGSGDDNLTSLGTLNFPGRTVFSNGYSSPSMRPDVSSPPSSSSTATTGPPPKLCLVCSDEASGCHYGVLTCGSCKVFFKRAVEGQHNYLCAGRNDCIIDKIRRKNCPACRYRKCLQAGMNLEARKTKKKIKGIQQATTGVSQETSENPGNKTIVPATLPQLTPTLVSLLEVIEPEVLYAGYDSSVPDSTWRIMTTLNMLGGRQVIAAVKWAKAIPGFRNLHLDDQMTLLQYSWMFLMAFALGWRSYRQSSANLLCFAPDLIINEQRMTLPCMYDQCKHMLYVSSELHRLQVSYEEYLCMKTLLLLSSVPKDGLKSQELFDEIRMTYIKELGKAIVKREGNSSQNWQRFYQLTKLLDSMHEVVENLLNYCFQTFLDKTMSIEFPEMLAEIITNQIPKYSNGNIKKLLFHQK

NC(=O)N/N=C/c1ccc([N+](=O)[O-])o1
active: Potency [3] 31.6 µM | activity change, negative = cytotoxicity [4] -81.4% | Potency [6] 31.6 µM
inactive: Potency [1] > 92 µM | Potency [2] | Potency [5] | Potency [7] | Potency [8] | outcome [9]

Oc1cccc(O)c1
inactive: Potency [1] > 92 µM | Potency [10] > 92 µM | Potency [11] > 92 µM | Potency [2] | activity change, negative = cytotoxicity [3] -7.46% | Potency [4] | Potency [5] | Potency [6] | Potency [8] | outcome [9]

CCCCCCCCCCCCCCCC(=O)NCCO
inactive: activity change, negative = inhibition ([12]; at 38 µM (top of the series)) 11.1% | activity change, negative = inhibition [13] 9.44% | activity, negative = inhibition [14] -2.15% | Potency [2] | outcome [15]

[Cl][In]([Cl])[Cl]
inactive: Potency [1] > 92 µM | Potency [16] > 92 µM | Potency [10] > 92 µM | Potency [11] > 92 µM | activity change, negative = cytotoxicity [3] -0.39% | Potency [4] | Potency [5] | Potency [6] | Potency [7] | Potency [8] | outcome [9]

CC1=C(/C=C/C(C)=C/C=C/C(C)=C/C(=O)O)C(C)(C)CCC1
inactive: activity change, negative = inhibition ([12]; at 17.2 µM (top of the series)) -14.6% | Potency [17] > 20.6 µM
